# From PubChem BioAssay AID743361 (Molecular Libraries Program, Specialized Chemistry Center, …, 2014)
# Unmarked numbers belong to inactive results. Active and inactive are the calls of the source. The rule behind the calls is not given here.
# Assay: cell-free Rh123 fluorescence quenching read-out – biochemical, dry powder samples, uHTS hits, counter-screen for mtPTP inhibitor project, dose response (AID 743361)
# Conditions: Rhodamine 123 fluorescence quenching counterscreen
row,SMILES,IC50
1,COc1ccc(Cl)cc1C(=O)Nc1ccc(CCN2CCCCC2)cc1,> 100 µM
2,CN1CCN(c2ccc(NS(=O)(=O)c3ccc(F)c(Cl)c3)cc2)CC1,> 100 µM
3,COc1c(Cl)cccc1NC(=O)c1cc(-c2cccc(O)c2)on1,> 100 µM
4,COc1ccccc1C(=O)Nc1ccc(CN2CCCCC2)cc1,> 100 µM
5,Cc1c(Cl)cccc1NC(=O)c1cc(-c2cccc(O)c2)on1,> 100 µM
6,COc1ccc(Cl)c(C(=O)Nc2ccc(CN3CCN(C)CC3)cc2)c1,> 100 µM
7,CN1CCN(CCc2ccc(NS(=O)(=O)c3cccc(Cl)c3)cc2)CC1,> 100 µM
8,CN1CCN(CCc2ccc(NS(=O)(=O)c3cc(Cl)cc(Cl)c3)cc2)CC1,> 100 µM
9,COc1ccc(Cl)c(C(=O)Nc2ccc(CCN3CCCCC3)cc2)c1,> 100 µM
10,COc1ccc(Cl)c(C(=O)Nc2ccc(CN3CCCCC3)cc2)c1,> 100 µM
11,CC1(C)CCN(CCCC(=O)c2ccc(Br)cc2)CC1,> 100 µM
12,COc1cccc(-c2cc(C(=O)Nc3cc(Cl)ccc3C)no2)c1,> 100 µM
13,O=C(Nc1cc(Cl)cc(Cl)c1)c1cc(-c2cccc(O)c2)on1,> 100 µM
14,COc1ccc(/C=C/C(=O)Nc2cccc(Cl)c2)cc1O,> 100 µM
15,Cc1ccc(NC(=O)c2cc(-c3cccc(O)c3)on2)cc1Cl,> 100 µM
16,O=C(Nc1ccc(CN2CCCCC2)cc1)c1cc(OCc2ccccc2)ccc1Cl,76.2 µM (active)

row,SMILES,IC50
1,COc1ccc(NC(=O)c2cc(Cl)cc(Cl)c2OC)cc1,> 100 µM
2,Cc1cc(NC(=O)c2ccc(-n3cnnc3)cc2)no1,> 100 µM
3,Cc1ccc(Cl)cc1NC(=O)c1cc(-c2cccc(O)c2)on1,> 100 µM
4,COc1ccc(Cl)c(C(=O)Nc2ccc(CN3CCOCC3)cc2)c1,> 100 µM
5,COc1ccc(Cl)c(C(=O)Nc2ccc(CCN3CCN(C)CC3)cc2)c1,> 100 µM
6,O=C(Nc1ccc(CN2CCCCC2)cc1)c1cccc(Cl)c1,> 100 µM
7,O=C(Nc1ccc(CN2CCCCC2)cc1)c1ccc(Cl)c(OCc2ccccc2)c1,28.2 µM (active)
8,COc1ccc(Cl)cc1C(=O)Nc1ccc(N2CCOCC2)cc1,> 100 µM
9,O=C(Nc1cccc(Cl)c1)c1cc(-c2ccccc2)on1,> 100 µM
10,O=S(=O)(Nc1ccc(CCN2CCCCC2)cc1)c1cccc(Cl)c1,> 100 µM
11,COc1ccc(Cl)cc1C(=O)Nc1ccc(CCN2CCOCC2)cc1,> 100 µM
12,O=S(=O)(Nc1ccc(CCN2CCCCC2)cc1)c1ccc(F)c(Cl)c1,> 100 µM
13,O=C(Nc1ccc(CN2CCCCC2)cc1)c1cc(Cl)cc(OCc2ccccc2)c1,26.9 µM (active)
14,COc1ccc(Cl)cc1C(=O)Nc1ccc(N2CCN(C)CC2)cc1,> 100 µM
15,CC1CCN(CCCC(=O)c2ccc(Br)cc2)CC1,> 100 µM
